An excerpt weighted towards active compounds, which were near 19% of everything screened.
HT1080 IDH1KD tx: qHTS for induction of synthetic lethality in tumor cells producing 2HG: qHTS for the HT-1080-IDH1KD cell line; 360,000 compounds, 2% hits; Potency, µM (series often up to 46.1 µM), for the others: top-dose activity, negative = toxicity, usual class: cytotoxic; HT-1080 IDH1 knockdown viability, ATP luminescence, 48 h; AID 686971, 2013;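 also: 0% = DMSO wells and -100% = cell-free medium wells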
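HT-1080-IDH1KD cells (IDH1 knocked down), 750/well in RPMI with 5% FBS, treated with compound 48 h at 37 degrees C. Viability by CellTiter-Glo luminescence, normalised to DMSO and no-cell wells; concentration-response curves classed.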
DT40 TDP1 no CPT: qHTS for Inhibitors of human tyrosyl-DNA phosphodiesterase 1 (TDP1): qHTS in cells in absence of CPT. 420,000 compounds, 15% hits. AID 686978, 2013. Potency, µM (highest dose often 46.2 µM), for the others: top-dose activity change, negative = growth inhibition, usual class: inhibitors. DT40 Tdp1-/- hTDP1 cells, no CPT, ATP luminescence, 48 h; also: nearly all actives have a fitted effect of over 55% in size
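DT40 Tdp1-/-;hTDP1 cells, no CPT (DMSO vehicle only), 400 cells/well; compounds pin-transferred; ≥48 hr, 37 °C; CellTiter-Glo 30 min RT dark, luminescence read.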
KB-3-1 tox: qHTS assay for MDR1-selective chemotherapeutics: Primary screen using the parental adenocarcinoma cell KB-3-1. KB-3-1 viability, CellTiter-Glo ATP luminescence, 72 h. 400,000 compounds, 1.4% hits. Potency, µM (titrated, usually from 46.1 µM), hits mostly cytotoxic; also: nearly all actives have a fitted effect of over 60% in size
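Cytotoxicity measured as CellTiter-Glo luminescence after 72 h at 37 C. Compound titrations were pinned onto drug-naive KB-3-1 parental adenocarcinoma cells grown in DMEM with 10% FBS, and normalized data fitted to concentration-response curves.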
HT1080NT lethal: qHTS for induction of synthetic lethality in tumor cells producing 2HG: qHTS for the HT-1080-NT fibrosarcoma cell line | 360,000 compounds, 1.6% hits | AID 686970, 2013 | Potency, µM (top dose mostly 46.1 µM), for inactives: at the top dose activity, negative = less viability, actives largely listed as cytotoxic | HT-1080-NT fibrosarcoma viability, CellTiter-Glo ATP luminescence, 48 h;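 also: NT is the 2HG producing partner of a matched IDH1 knockdown line; 0% = DMSO-treated cells and -100% = media-only wells without cells; nearly all actives have a fitted effect of over 55% in size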
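HT-1080-NT fibrosarcoma cells (2HG-overproducing), 750 cells/well in RPMI with 5% FBS, dosed after 2 h and incubated 48 h at 37C. CellTiter-Glo luminescence normalized to DMSO and no-cell wells; concentration-response curves fitted and classed.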
KB-V1 MDR tox: qHTS assay for MDR1-selective chemotherapeutics: Primary screen using the drug-selected MDR subline cells KB-V1. KB-V1 MDR cells viability, CellTiter-Glo, 72 h. Potency, µM (top dose mostly 46.1 µM), usual class: cytotoxic. 400,000 compounds, 3.4% hits; also: nearly all actives have a fitted effect of over 60% in size
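qHTS viability screen in drug-selected KB-V1 MDR cells: 72 h compound treatment at 37 degrees C, ATP luminescence end point.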
TDP1 cell CPT: qHTS for Inhibitors of human tyrosyl-DNA phosphodiesterase 1 (TDP1): qHTS in cells in presence of CPT | chicken DT40 Tdp1-/-;hTDP1 cells + 20 nM CPT, ATP luminescence, 48 h | AID 686979, 2013 | 420,000 compounds, 12% hits | Potency, µM (highest dose often 46.2 µM), inactives show at the top dose activity change, negative = growth inhibition, most hits filed as inhibitors; also: nearly all actives have a fitted effect of over 55% in size
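Cell growth measured by CellTiter-Glo luminescence after a minimum 48 h, 37 C compound exposure with 20 nM CPT in Tdp1-knockout DT40 cells stably expressing hTDP1, seeded 400/well; qHTS titration format.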
* marks the source's active call; other numbers are inactive results; i = inactive; ? = inconclusive; / = no result given; [ ] = another dose, or the depositor's remark. Calls follow the shape of the dose curve; as a rule, active = well fitted curve in the direction sought with a large enough effect; inconclusive = small, poorly fitted or top-dose-only effect, or another doubt; inactive = no such curve, though single readings can be large; an effect the other way counts as inactive or inconclusive. Unless noted, % is scaled to controls: 0 for no effect and ±100 for the full control effect; potency is read from the fitted curve at half-maximal effect.

SMILES	HT1080 IDH1KD tx	DT40 TDP1 no CPT	KB-3-1 tox	HT1080NT lethal	KB-V1 MDR tox	TDP1 cell CPT
COc1ccc(OCCN2CCCC2)cc1Nc1nnc(Cl)c(Nc2ccccc2S(C)(=O)=O)n1	0.5%	?	?	?	i	?
O=C(CSc1oc(-c2ccc(F)cc2)nc1S(=O)(=O)c1ccc(Cl)cc1)c1ccccc1	/	14.6µM*	i	/	i	16.4µM*
CCN(CC)c1ccc(C2=NNC(=O)CC2C)cc1[N+](=O)[O-] (stereo not drawn)	?	?	0.206µM*	8.0%[9.24 µM]	?	-18.0%
CCCCNC(=O)C(NC(=O)c1ccc2ccccc2c1)C(=O)c1ccccc1 (stereo not drawn)	?	-26.9%	i	-22.7%	?	?
CC(C)Oc1ccc(CNC(=O)Cn2ncn3nc(-c4cccs4)cc3c2=O)cc1	/	-28.6%	i	/	i	-28.7%
O=C(NC1CCCCC1)/C(=C/c1ccc(Cl)cc1)NC(=O)c1ccccc1	/	?	i	/	i	?
Cc1ccc(C)c(OCCCCCn2ccnc2)c1	?	?	i	?	?	?
CC(C)(C)C1CCc2c(sc(NC(=O)c3noc4c3CCCC4)c2C#N)C1 (stereo not drawn)	/	-6.3%	i	/	?	-21.7%
CN(C)Cc1nc2ccccc2c(=O)n1Cc1nc(-c2cccc([N+](=O)[O-])c2)cs1	?	6.51µM*	i	-28.1%	?	18.4µM*
COCc1cc(=O)c2ccccc2o1	9.4%	-5.2%	i	15.1%	i	-16.9%
CNc1c(Br)cc(C=O)cc1Br	/	-29.2%	i	/	i	?
CC(OC(=O)CCN1C(=O)C2CC=CCC2C1=O)C(=O)c1ccc(F)cc1 (stereo not drawn)	11.5%	10.4%	i	10.3%	i	3.1%
Cc1cc(-c2ccc(S(=O)(=O)Nc3cccc(C(F)(F)F)c3)s2)on1	/	?	i	/	i	20.6µM*
CC(=O)c1cccc(NC(=O)CCCOc2ccc(C)cc2)c1	4.8%	?	i	-1.8%	?	-20.2%
OC(Cc1cccc(C=NN2CCOCC2)n1)(C(F)(F)F)C(F)(F)F	-10.4%	?	i	-1.1%	i	5.5%
COc1c(O[C@@H]2O[C@H](CO)[C@@H](O)[C@H](O)[C@H]2O)cc2c(c1OC)-c1ccc(SC)c(=O)cc1[C@@H](NC(C)=O)CC2	/	-0.9%[21.1 µM]	/	/	/	12.4%[21.1 µM]
COc1ccc(-c2oc3cccnc3c2-c2ccc(OC)nc2)cc1	-2.1%	?	i	0.0%	i	?
CCCCCNc1nc2c(-c3ccccc3)nnn2c2ccccc12	/	-26.2%	i	/	i	0.4%
COCCNC(=O)C1CCCN(Cc2ccccc2-c2ccccc2)CC1 (stereo not drawn)	20.9%	-14.5%	i	?	i	4.6%
CCOc1ccc(N(CC(=O)Nc2ccccc2C)S(=O)(=O)c2c(C)noc2C)cc1	3.66µM*	2.91µM*	5.8µM*	4.61µM*	?	4.61µM*
CN(Cc1ccc(Cl)cc1)C(=O)c1[nH]c(C(F)(F)F)nc1-c1ccccc1	-3.1%	-20.7%	i	5.1%	i	-6.5%
Cc1ccc(OCC(=O)NCCCNC(=O)c2cccnc2)cc1	?	8.0%	i	?	?	-5.2%
COc1cc2nc3n(c(=O)c2cc1OC)-c1cc2ccccc2cc1C(=O)NC3CC(C)C (stereo not drawn)	?	?	18.4µM*	-14.7%	?	?
COc1cc(CNC(=O)c2nc(Cn3nc(C)c(Br)c3C)no2)cc(OC)c1	-20.2%	?	i	-23.8%	i	29.1µM*
Cc1cc2c(cc1S(=O)(=O)CCC(=O)N1CCCCC1C)OCC(=O)N2 (stereo not drawn)	/	/	i	/	i	/
SMILES	HT1080 IDH1KD tx	DT40 TDP1 no CPT	KB-3-1 tox	HT1080NT lethal	KB-V1 MDR tox	TDP1 cell CPT
C/C(=N\OCC(=O)Nn1c(C)nc2ccccc2c1=O)c1ccccc1	13.3%	-12.2%	i	14.8%	16.4µM*	-20.9%
C=CCn1c(=N)n(CC(=O)c2ccc(Cl)cc2)c2ccccc21	-27.8%	?	i	-18.4%	i	9.2µM*
CCOc1cc(/C=N/NC(=S)Nc2ccccc2C(F)(F)F)ccc1OCC(=O)N1CCOCC1	-2.2%	8.2µM*	i	-0.9%	?	5.8µM*
Cc1cc(CSc2ccccc2)ccc1NC(=O)c1ccc(C)c([N+](=O)[O-])c1	3.4%	18.4µM*	i	2.1%	i	-13.5%
CC1CCN(C(=O)C2CCN(c3ncnc4c3nc3n4CCCCC3)CC2)CC1	-16.5%	23.1µM*	i	?	i	?
COc1ccc(N2CCN(C(=O)c3ccc4c(c3)N(Cc3cccc(Cl)c3)C(=O)c3ccccc3S4(=O)=O)CC2)cc1	/	-14.0%	/	/	/	-5.0%
CCn1c(C)nc2cc(C(=O)NNC(=S)Nc3ccccc3)ccc21	17.3%	1.9%	i	20.4%	i	-5.7%
Cc1ccc(S(=O)(=O)N2CCCCC2)cc1NC(=O)CCCOc1ccccc1	-0.5%	20.6µM*	?	-3.5%	i	?
CSc1ccc(-c2sc(Nc3ccccc3)n[n+]2-c2ccccc2)cc1	-4.6%	?	i	-5.4%	i	16.4µM*
CCOC(=O)[C@]12CCCC=C1N(Cc1cccc3ccccc13)C(=O)[C@H](CC(=O)N1CCN(C(=O)C3CC3)CC1)C2	0.7%	20.6µM*	i	0.9%	?	?
Cc1ccccc1C(=O)N1CCC(C(=O)NC(C)c2ccc(-n3ccnc3)cc2)CC1 (stereo not drawn)	4.9%	7.6%	/	2.3%	/	1.0%
COc1ccc(C2=NS(=O)(=O)N(C)C(C(=O)Nc3ccc4c(c3)OCO4)=C2)cc1OC	-4.9%	16.4µM*	?	-8.2%	i	16.4µM*
O=C(Nc1ccccc1C(=O)N/N=C/c1ccc(O)cc1)c1ccccc1	-2.1%	-26.9%	i	-11.0%	i	-23.9%
CCc1ccc(C2CC3C(CN2S(=O)(=O)c2ccc(C)cc2)[C@@H](O)C[C@@H](c2ccc(CC)cc2)N3S(=O)(=O)c2ccc(C)cc2)cc1 (stereo partly drawn)	6.5%	?	i	7.4%	i	?
CCOC(=O)c1c(C)oc2c1C(=O)c1ccccc1C2=O	4.7%	4.11µM*	?	2.0%	i	4.61µM*
CCCN1Cc2cccc(C(N)=O)c2C1=O	-2.8%	?	i	-5.6%	?	8.2µM*
